According to PubChem BioAssay (NCI):
The panel holds about 79,000 compounds, 15% with a hit somewhere; the sample as a whole holds those more often. Activity calls are given as the source filed them. No stated cut-off is given here; in the data, active means growth inhibition above about 70%; inactive means the rest.

Tests used:
[1] = NCI Yeast Anticancer Drug Screen. Data for the rad52 strain (AID 147);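 further: 0% = growth of vehicle-treated control cultures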; settings: S. cerevisiae rad52 mutant growth inhibition, stronger effect = higher value
Procedure, shortened: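 Read-out: growth inhibition versus vehicle-treated controls. Cells were a DNA repair-deficient yeast strain treated with compounds.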

[2] = NCI Yeast Anticancer Drug Screen. Data for the wt1 strain (AID 149);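 further: 0% = growth of vehicle-treated wt1 cultures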; settings: S. cerevisiae wt1 strain (SPY 50644) growth inhibition, stronger effect = higher value
Procedure, shortened: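 Growth inhibition read against vehicle controls after compound exposure of the wt1 yeast strain.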

[3] = NCI Yeast Anticancer Drug Screen. Data for the rad50EPP+ strain (AID 151);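 further: 0% = growth of vehicle-treated control cultures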; settings: S. cerevisiae rad50 mutant strain, stronger effect = higher value
Procedure, shortened: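 Growth inhibition read against vehicle controls in rad50EPP+ yeast, a strain altered in DNA damage repair, after compound exposure.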

[4] = NCI Yeast Anticancer Drug Screen. Data for the mgt1 strain (AID 153); settings: S. cerevisiae mgt1 mutant growth inhibition, stronger effect = higher value
Procedure, shortened: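 mgt1 yeast grown with test compound; read-out is growth inhibition versus vehicle-treated cultures.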

[5] = NCI Yeast Anticancer Drug Screen. Data for the rad50 strain (AID 155);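 further: 0% = growth of vehicle-only cultures of the same strain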; settings: S. cerevisiae rad50 strain growth inhibition, stronger effect = higher value
Procedure, shortened: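 Readout: growth inhibition relative to vehicle-treated cultures. Compound exposure was carried out in a genetically defined yeast strain deficient in DNA damage repair.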

[6] = NCI Yeast Anticancer Drug Screen. Data for the mec2-1 strain (AID 157); settings: S. cerevisiae mec2-1 strain, stronger effect = higher value
Procedure, shortened: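 Yeast mec2-1 mutant treated with compound. Readout: growth inhibition vs vehicle controls.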

[7] = NCI Yeast Anticancer Drug Screen. Data for the rad14 strain (AID 159);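 further: 0% = growth of vehicle-treated control cultures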; settings: S. cerevisiae rad14 strain growth inhibition, stronger effect = higher value
Procedure, shortened: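 Growth inhibition vs vehicle controls; genetically altered yeast strain (DNA damage repair defect) treated with test compounds.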

[8] = NCI Yeast Anticancer Drug Screen. Data for the sgs1 mgt1 strain (AID 161);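 further: 0% = growth of cultures given vehicle only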; settings: S. cerevisiae sgs1 mgt1 strain, stronger effect = higher value
Procedure, shortened: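 Read-out: growth inhibition vs vehicle controls. Cells: mutant yeast strain deficient in DNA damage repair.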

[9] = NCI Yeast Anticancer Drug Screen. Data for the CLN2oe strain (AID 163);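 further: 0% = growth of vehicle-only control cultures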; settings: S. cerevisiae CLN2oe strain, stronger effect = higher value
Procedure, shortened: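 Read-out: yeast growth inhibition, expressed relative to vehicle-only controls. The strain bears an engineered cell-cycle alteration.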

[10] = NCI Yeast Anticancer Drug Screen. Data for the cln2 rad14 strain (AID 165);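 further: 0% = growth equal to vehicle treated cultures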; settings: S. cerevisiae cln2 rad14 strain, stronger effect = higher value
Procedure, shortened: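 cln2 rad14 yeast strain; compound exposure; growth inhibition read vs vehicle controls.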

[11] = NCI Yeast Anticancer Drug Screen. Data for the bub3 strain (AID 167); settings: S. cerevisiae bub3 mutant strain, stronger effect = higher value
Procedure, shortened: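 Readout: yeast growth inhibition, expressed relative to vehicle-only wells. The test organism is a mutant strain from a panel with lesions in DNA repair or checkpoint genes.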

[12] = NCI Yeast Anticancer Drug Screen. Data for the wt2 strain (AID 169);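 further: 0% = growth of vehicle-treated yeast cultures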; settings: S. cerevisiae wt2 strain growth inhibition, stronger effect = higher value
Procedure, shortened: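 Read-out: growth inhibition versus vehicle-treated control cultures after compound exposure of the yeast strain.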

[13] = NCI Yeast Anticancer Drug Screen. Data for the mlh1 strain (AID 171);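 further: 0% = growth of vehicle-treated control cultures of the same strain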; settings: S. cerevisiae mlh1 strain growth inhibition, stronger effect = higher value
Procedure, shortened: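 Read-out: growth inhibition versus vehicle controls. Strain: engineered yeast with a defined DNA repair or cell cycle defect, compound-treated.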

[14] = NCI Yeast Anticancer Drug Screen. Data for the sgs1 strain (AID 173);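 further: 0% = growth of vehicle-only control cultures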; settings: S. cerevisiae sgs1 mutant, stronger effect = higher value
Procedure, shortened: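 Read-out: yeast growth inhibition relative to vehicle controls, following compound exposure of a strain with a defined DNA repair/cell cycle alteration.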

[15] = NCI Yeast Anticancer Drug Screen. Data for the mlh1 rad18 strain (AID 175); settings: S. cerevisiae mlh1 rad18 strain growth inhibition, stronger effect = higher value
Procedure, shortened: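 Yeast w/ defined DNA-repair lesions; compound exposure; growth vs vehicle controls → % inhibition.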

[16] = NCI Yeast Anticancer Drug Screen. Data for the rad18 strain (AID 177); settings: S. cerevisiae rad18 mutant growth inhibition, stronger effect = higher value
Procedure, shortened: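 Readout: growth inhibition vs vehicle controls. Cells: genetically altered yeast strain, DNA repair defect.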

[17] = at 5.0 µM (retest, dose inferred, filed as 0.5)
[18] = at 50.0 µM (retest, dose inferred, filed as 5.0)

Measured: growth inhibition

CC(/C=C/c1ccc2c(c1)OCO2)[N+](=O)[O-] (stereo unspecified)
inactive: [1]; at 1.2 µM 40% | [2]; at 1.2 µM 8% | [4]; at 1.2 µM 1% | [4]; at 3.7 µM 16% | [5]; at 1.2 µM 33% | [6]; at 1.2 µM 4% | [6]; at 3.7 µM 30% | [6]; [17] 2% | [7]; at 1.2 µM 18% | [7]; at 3.7 µM 61% | [8]; [17] 62% | [9]; at 1.2 µM -1% | [9]; at 3.7 µM 37% | [10]; [17] -13% | [11]; at 1.2 µM 23% | [11]; at 3.7 µM 69% | [11]; [17] 46% | [12]; at 1.2 µM 10% | [13]; at 1.2 µM -2% | [13]; at 3.7 µM 64% | [14]; at 1.2 µM 30% | [15]; [17] 66% | [16]; at 1.2 µM 10% | [16]; at 3.7 µM 58%
active: [1]; at 3.7 µM 93% | [1]; at 11.0 µM 99% | [1]; at 33.0 µM 99% | [1]; at 100.0 µM 99% | [2]; at 3.7 µM 71% | [2]; at 11.0 µM 99% | [2]; at 33.0 µM 100% | [2]; at 100.0 µM 99% | [3]; at 1.2 µM 73% | [3]; at 3.7 µM 94% | [3]; at 11.0 µM 99% | [3]; at 33.0 µM 99% | [3]; at 100.0 µM 99% | [4]; at 11.0 µM 99% | [4]; at 33.0 µM 99% | [4]; at 100.0 µM 99% | [5]; at 3.7 µM 86% | [5]; [17] 86% | [5]; at 11.0 µM 99% | [5]; at 33.0 µM 99% | [5]; [18] 97% | [5]; at 50.0 µM 99.6% | [5]; at 100.0 µM 99% | [6]; at 11.0 µM 100% | [6]; at 33.0 µM 99% | [6]; [18] 99% | [6]; at 50.0 µM 99.7% | [6]; at 100.0 µM 99% | [7]; at 11.0 µM 100% | [7]; at 33.0 µM 99% | [7]; at 100.0 µM 100% | [8]; [18] 98% | [8]; at 50.0 µM 99.5% | [9]; at 11.0 µM 99% | [9]; at 33.0 µM 99% | [9]; at 100.0 µM 99% | [10]; [18] 98% | [10]; at 50.0 µM 99.2% | [11]; at 11.0 µM 99% | [11]; at 33.0 µM 99% | [11]; [18] 98% | [11]; at 50.0 µM 99% | [11]; at 100.0 µM 98% | [12]; at 3.7 µM 97% | [12]; at 11.0 µM 100% | [12]; at 33.0 µM 100% | [12]; at 100.0 µM 100% | [13]; at 11.0 µM 99% | [13]; at 33.0 µM 99% | [13]; at 100.0 µM 99% | [14]; at 3.7 µM 82% | [14]; at 11.0 µM 99% | [14]; at 33.0 µM 99% | [14]; at 100.0 µM 99% | [15]; [18] 98% | [15]; at 50.0 µM 99.4% | [16]; at 11.0 µM 99% | [16]; at 33.0 µM 99% | [16]; at 100.0 µM 99%

CC(C)C1=CCC2C(=C1)CCC1C(C)(C(=O)O)CCCC21C (stereo unspecified) (tested in a mixture with another compound)
active: [1]; at 100.0 µM 94% | [2]; at 100.0 µM 97% | [4]; at 100.0 µM 94% | [5]; [18] 98% | [5]; at 50.0 µM 83.5% | [5]; at 100.0 µM 92% | [6]; [18] 99% | [6]; at 50.0 µM 85.2% | [6]; at 100.0 µM 94% | [7]; at 100.0 µM 97% | [8]; [18] 96% | [8]; at 50.0 µM 84.5% | [9]; at 100.0 µM 96% | [10]; [18] 98% | [10]; at 50.0 µM 89.8% | [11]; [18] 97% | [11]; at 50.0 µM 85.5% | [11]; at 100.0 µM 95% | [12]; at 100.0 µM 93% | [13]; at 100.0 µM 96% | [14]; at 100.0 µM 96% | [15]; [18] 98% | [15]; at 50.0 µM 76.5% | [16]; at 100.0 µM 88%
inactive: [1]; at 1.2 µM 0% | [1]; at 3.7 µM 9% | [1]; at 11.0 µM 12% | [1]; at 33.0 µM 41% | [2]; at 1.2 µM 11% | [2]; at 3.7 µM 15% | [2]; at 11.0 µM 12% | [2]; at 33.0 µM 41% | [3]; at 1.2 µM 30% | [3]; at 3.7 µM 33% | [3]; at 11.0 µM 37% | [3]; at 33.0 µM 42% | [3]; at 100.0 µM 47% | [4]; at 1.2 µM 0% | [4]; at 3.7 µM 10% | [4]; at 11.0 µM 6% | [4]; at 33.0 µM 15% | [5]; at 1.2 µM 11% | [5]; at 3.7 µM 12% | [5]; [17] 30% | [5]; at 11.0 µM 16% | [5]; at 33.0 µM 41% | [6]; at 1.2 µM 18% | [6]; at 3.7 µM 13% | [6]; [17] 29% | [6]; at 11.0 µM 15% | [6]; at 33.0 µM 54% | [7]; at 1.2 µM 13% | [7]; at 3.7 µM 22% | [7]; at 11.0 µM 19% | [7]; at 33.0 µM 34% | [8]; [17] 31% | [9]; at 1.2 µM -2% | [9]; at 3.7 µM 6% | [9]; at 11.0 µM -16% | [9]; at 33.0 µM 40% | [10]; [17] 9% | [11]; at 1.2 µM 8% | [11]; at 3.7 µM 11% | [11]; [17] 29% | [11]; at 11.0 µM 0% | [11]; at 33.0 µM 17% | [12]; at 1.2 µM -60% | [12]; at 3.7 µM -40% | [12]; at 11.0 µM -56% | [12]; at 33.0 µM 63% | [13]; at 1.2 µM 12% | [13]; at 3.7 µM 11% | [13]; at 11.0 µM 6% | [13]; at 33.0 µM 43% | [14]; at 1.2 µM 18% | [14]; at 3.7 µM 24% | [14]; at 11.0 µM 23% | [14]; at 33.0 µM 43% | [15]; [17] 40% | [16]; at 1.2 µM -5% | [16]; at 3.7 µM -9% | [16]; at 11.0 µM -20% | [16]; at 33.0 µM 15%
